tested on: CSF1R; settings: concentration: 1 μM, replicates: in singlicate; n = 1
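Note: KINOMEscan kinase panel screen.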

Compound | %Inh [%]
O=c1cc(N2CCOCC2)nc2n(Cc3cccc(Cl)c3Cl)c(C3CC3)nn12 [GSK2358994] | 0
CCc1nc(-c2cccc(C)c2)c(-c2ccnc(NCc3ccccc3)c2)s1 | 6
COc1cc2c(cc1OCCN1CCN(C)CC1)ncc1c3ccc(C#N)cc3[nH]c21 | 49
NCC(NC(=O)c1cc(-c2cn[nH]c2)c(-c2ccnc3[nH]ccc23)s1)c1ccccc1.O=C(O)C(F)(F)F.O=C(O)C(F)(F)F (stereo not shown) [GSK1325775] | 26
O=c1cc(N2CCOCC2)nc2n(Cc3cccc4ccccc34)ccn12 [GSK2333389] | 4
O=C(Nc1n[nH]c2cc(-c3cccc(F)c3)ccc12)C1CC1 [SB-735464] | 2
C[C@@H](Oc1cc(-n2cnc3ccc(NC(=O)NC(C)(C)C)cc32)sc1C(N)=O)c1ccccc1Cl [GSK346294] | 6
Cn1ccc2ncnc(Oc3ccc(NC(=O)Nc4ccncc4)c(Cl)c3)c21 | 0
Nc1nc(-c2ccc3c(N)n[nH]c3c2)cc(N2CCCC2)n1 [GSK2227430] | 2
O=C(NOCC1CC1)c1ccc(F)c(F)c1Nc1ccc(I)cc1Cl | 0
Cn1cc(-c2ccc3c(c2)CCN3C(=O)Cc2ccccc2Cl)c2c(N)ncnc21 [GSK2608885] | 99.8
COc1ccc(S(=O)(=O)NC2CCN(c3cc(C)nc(Nc4cccc(C#N)c4)n3)CC2)cc1.O=C(O)C(F)(F)F [GSK1653539] | 1
Cc1ccc(C(=O)NCC(N)=O)cc1-n1c(C)cc(OCc2ccc(F)cc2F)c(Br)c1=O | 16

Source: publication PMC5540273 (PLoS ONE, 2017)
